# Source: the supplement of paper PMC8728848
# Many of the other results were omitted from the sample, so the strongest signals are more common in it than they were.
# What was measured:
# Experiment in all cases: glycan array binding signal (z-score within array); higher = stronger binding
# Conditions in all cases: glycan notation: IUPAC condensed, linker removed
# Fuc(a1-2)Gal = target: Fuc(a1-2)Gal
# In short: (§1)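 From the Consortium for Functional Glycomics database, 3228 arrays were curated, keeping only those whose protein sequence was available. Binding is given as a within-array Z-score averaged across arrays sharing a protein sequence and across linkers. Negative Z-scores can be read as non-binding.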
# Fuc(a1-2)Gal(b1-3)GlcNAc = target: Fuc(a1-2)Gal(b1-3)GlcNAc
# In short: as §1
# [1] = target: Fuc(a1-2)Gal(b1-3)GlcNAc(b1-2)Man(a1-3)[Fuc(a1-2)Gal(b1-3)GlcNAc(b1-2)Man(a1-6)]Man(b1-4)GlcNAc(b1-4)GlcNAc
# In short: as §1
# [2] = target: Fuc(a1-2)Gal(b1-3)GlcNAc(b1-2)Man(a1-3)[Fuc(a1-2)Gal(b1-3)GlcNAc(b1-2)Man(a1-6)]Man(b1-4)GlcNAc(b1-4)[Fuc(a1-6)]GlcNAc
# In short: as §1
# [3] = target: Fuc(a1-2)Gal(b1-3)GlcNAc(b1-3)GalNAc
# In short: as §1
# [4] = target: Fuc(a1-2)Gal(b1-3)[Fuc(a1-4)]GlcNAc(b1-2)Man(a1-3)[Fuc(a1-2)Gal(b1-3)[Fuc(a1-4)]GlcNAc(b1-2)Man(a1-6)]Man(b1-4)GlcNAc(b1-4)[Fuc(a1-6)]GlcNAc(b1-4)[Fuc(a1-6)]GlcNAc
# In short: as §1
# Fuc(a1-2)Gal(b1-4)GlcNAc = target: Fuc(a1-2)Gal(b1-4)GlcNAc
# In short: as §1
# [5] = target: Fuc(a1-2)Gal(b1-4)[Fuc(a1-3)]GlcNAc(b1-2)Man(a1-3)[Fuc(a1-2)Gal(b1-4)[Fuc(a1-3)]GlcNAc(b1-2)Man(a1-6)]Man(b1-4)GlcNAc(b1-4)[Fuc(a1-6)]GlcNAc
# In short: as §1
# Fuc(a1-2)Gal6S(b1-4)Glc = target: Fuc(a1-2)Gal6S(b1-4)Glc
# In short: as §1
# [6] = target: Fuc(a1-2)[Gal(a1-3)]Gal(b1-3)GlcNAc(b1-3)GalNAc
# In short: as §1
# [7] = target: Fuc(a1-2)[Gal(a1-4)]Gal(b1-4)GlcNAc
# In short: as §1
# [8] = target: Fuc(a1-3)[Gal(b1-4)]GlcNAc(b1-2)Man
# In short: as §1
# [9] = target: Fuc(a1-3)[Gal(b1-4)]GlcNAc(b1-2)Man(a1-3)[Fuc(a1-3)[Gal(b1-4)]GlcNAc(b1-2)Man(a1-6)]Man(b1-4)GlcNAc(b1-4)GlcNAc
# In short: as §1
# [10] = target: Fuc(a1-3)[Gal(b1-4)]GlcNAc(b1-6)GalNAc
# In short: as §1
# [11] = target: Gal(a1-3)Gal(b1-3)GlcNAc(b1-2)Man
# In short: as §1
# [12] = target: Gal(a1-3)Gal(b1-4)GlcNAc(b1-6)GalNAc
# In short: as §1
# [13] = target: Gal(a1-3)[Gal(a1-4)]Gal(b1-4)GlcNAc
# In short: as §1
# Gal(a1-4)Gal(b1-4)GlcNAc = target: Gal(a1-4)Gal(b1-4)GlcNAc
# In short: as §1
# Gal(b1-2)Gal = target: Gal(b1-2)Gal
# In short: as §1
# Gal(b1-4)GlcNAc = target: Gal(b1-4)GlcNAc
# In short: as §1
# [14] = target: Gal(b1-4)GlcNAc(b1-3)Gal(b1-4)Glc
# In short: as §1
# [15] = target: Gal(b1-4)GlcNAc(b1-3)Gal(b1-4)GlcNAc(b1-2)Man(a1-3)[Gal(b1-4)GlcNAc(b1-3)Gal(b1-4)GlcNAc(b1-2)Man(a1-6)]Man(b1-4)GlcNAc(b1-4)GlcNAc
# In short: as §1
# GalNAc(b1-3)Gal = target: GalNAc(b1-3)Gal
# In short: as §1
# [16] = target: GalNAc(b1-3)Gal(a1-4)Gal(b1-4)GlcNAc(b1-3)Gal(b1-4)Glc
# In short: as §1
# Glc(b1-4)Glc = target: Glc(b1-4)Glc
# In short: as §1
# [17] = target: GlcA3S(b1-3)Gal(b1-4)GlcNAc(b1-3)Gal(b1-4)Glc
# In short: as §1
# [18] = target: GlcNAc(b1-2)[GlcNAc(b1-4)]Man(a1-3)[GlcNAc(b1-4)][GlcNAc(b1-2)Man(a1-6)]Man(b1-4)GlcNAc(b1-4)GlcNAc
# In short: as §1
# GlcNAc(b1-3)Gal(b1-4)Glc = target: GlcNAc(b1-3)Gal(b1-4)Glc
# In short: as §1
# [19] = target: GlcNAc(b1-3)Gal(b1-4)GlcNAc(b1-2)Man(a1-3)[GlcNAc(b1-3)Gal(b1-4)GlcNAc(b1-2)Man(a1-6)]Man(b1-4)GlcNAc(b1-4)[Fuc(a1-6)]GlcNAc
# In short: as §1
# [20] = target: GlcNAc(b1-3)Gal(b1-4)GlcNAc(b1-3)Gal(b1-4)GlcNAc(b1-2)Man(a1-3)[GlcNAc(b1-3)Gal(b1-4)GlcNAc(b1-3)Gal(b1-4)GlcNAc(b1-2)Man(a1-6)]Man(b1-4)GlcNAc(b1-4)[Fuc(a1-6)]GlcNAc
# In short: as §1
# [21] = target: GlcNAc(b1-3)Gal(b1-4)GlcNAc(b1-3)Gal(b1-4)GlcNAc(b1-3)Gal(b1-4)GlcNAc(b1-2)[GlcNAc(b1-3)Gal(b1-4)GlcNAc(b1-3)Gal(b1-4)GlcNAc(b1-3)Gal(b1-4)GlcNAc(b1-6)]Man(a1-6)[GlcNAc(b1-3)Gal(b1-4)GlcNAc(b1-3)Gal(b1-4)GlcNAc(b1-3)Gal(b1-4)GlcNAc(b1-2)Man(a1-3)]Man(b1-4)GlcNAc(b1-4)[Fuc(a1-6)]GlcNAc
# In short: as §1
# Man(a1-2)Man(a1-3)Man = target: Man(a1-2)Man(a1-3)Man
# In short: as §1
# [22] = target: Man(a1-3)[Man(a1-6)]Man(b1-4)GlcNAc(b1-4)GlcNAc
# In short: as §1
# [23] = target: Neu5Ac(a2-3)Gal(b1-3)GlcNAc(b1-3)GalNAc
# In short: as §1
# [24] = target: Neu5Ac(a2-3)Gal(b1-3)[Fuc(a1-4)]GlcNAc
# In short: as §1
# [25] = target: Neu5Ac(a2-3)Gal(b1-4)GlcNAc(b1-2)Man(a1-3)[Neu5Ac(a2-3)Gal(b1-4)GlcNAc(b1-2)Man(a1-6)]Man(b1-4)GlcNAc(b1-4)[Fuc(a1-6)]GlcNAc
# In short: as §1
# [26] = target: Neu5Ac(a2-3)Gal(b1-4)[Fuc(a1-3)]GlcNAc(b1-3)GalNAc
# In short: as §1
# [27] = target: Neu5Ac(a2-6)Gal(b1-4)GlcNAc(b1-2)Man
# In short: as §1
# [28] = target: Neu5Ac(a2-6)Gal(b1-4)GlcNAc(b1-2)Man(a1-3)[GlcNAc(b1-2)Man(a1-6)]Man(b1-4)GlcNAc(b1-4)GlcNAc
# In short: as §1
# [29] = target: Neu5Ac(a2-6)Gal(b1-4)GlcNAc(b1-2)Man(a1-3)[Neu5Ac(a2-6)Gal(b1-4)GlcNAc(b1-2)Man(a1-6)]Man(b1-4)GlcNAc(b1-4)GlcNAc
# In short: as §1
# [30] = target: Neu5Ac(a2-6)Gal(b1-4)GlcNAc(b1-2)Man(a1-6)Man(b1-4)GlcNAc(b1-4)GlcNAc
# In short: as §1
# [31] = target: Neu5Ac(a2-6)GlcNAc(b1-4)GlcNAc(b1-4)GlcNAc
# In short: as §1
# [32] = target: Neu5Ac(a2-8)Neu5Gc(a2-3)Gal(b1-4)GlcNAc
# In short: as §1
# Neu5Gc(a2-3)Gal(b1-4)Glc = target: Neu5Gc(a2-3)Gal(b1-4)Glc
# In short: as §1
# Neu5Gc(a2-6)GalNAc = target: Neu5Gc(a2-6)GalNAc
# In short: as §1
# [33] = target: Neu5Gc(a2-8)Neu5Gc(a2-3)Gal(b1-4)GlcNAc(b1-3)Gal(b1-4)GlcNAc
# In short: as §1
binder,measurement,setting,value
PX14375D-bvu-513-34-513 (Bacteroides vulgatus) (protein) TEDTFWKDETDFNLALTSCYTPLKNALNGGYYGTRGVMLRIARADEVDFRNDISDVYTVNRFTNSNTNSLTQGMFYQFYNALYRTNSIMQKLEEKKEQFSTDFQNSVKGECLFIRGFYLFQLAKEFKDAPLRLTASQSPSTFPLAKSSQADIWAQAKEDLKTAASLLPITNKIGKPTQGAAYAALGKIYVYEENWQEAINVLEPLTQNPYTYKLVEDFNWNFDDTHENNAESIFELLIEDVGGTDLWGDGENINSTQSNTRPKEYAAAEVGGWYEANPTQQIMDIFWKEKDKDGNFDYRARCSVAWDYEGCTYYQRPFREVFAQDKWKTYWILKYQNWKTQKDEPAPPKSFINERAIRYADVLLMLAEAYMNKGALDTSIGYINQIRRRANLNDYSGPITKEGVFEDLVHQRAIEFFVEGERFYDLRRWGLLEQTLKTCDDTRYKNYQTGKSDNINKFNYFPIPAKELDTNPLCTPSEGW,glycan array binding signal (z-score),Fuc(a1-2)Gal,0.373
same,glycan array binding signal (z-score),Fuc(a1-2)Gal(b1-3)GlcNAc,-0.892
same,glycan array binding signal (z-score),[1],1.56
same,glycan array binding signal (z-score),[2],0.425
same,glycan array binding signal (z-score),[3],-0.35
same,glycan array binding signal (z-score),[4],2.03
same,glycan array binding signal (z-score),Fuc(a1-2)Gal(b1-4)GlcNAc,0.501
same,glycan array binding signal (z-score),[5],1.81
same,glycan array binding signal (z-score),Fuc(a1-2)Gal6S(b1-4)Glc,-0.059
same,glycan array binding signal (z-score),[6],-0.366
same,glycan array binding signal (z-score),[7],-0.107
same,glycan array binding signal (z-score),[8],2.96
same,glycan array binding signal (z-score),[9],-0.56
same,glycan array binding signal (z-score),[10],0.851
same,glycan array binding signal (z-score),[11],-0.81
same,glycan array binding signal (z-score),[12],0.081
same,glycan array binding signal (z-score),[13],2.92
same,glycan array binding signal (z-score),Gal(a1-4)Gal(b1-4)GlcNAc,0.227
same,glycan array binding signal (z-score),Gal(b1-2)Gal,-0.667
same,glycan array binding signal (z-score),Gal(b1-4)GlcNAc,0.126
same,glycan array binding signal (z-score),[14],-0.017
same,glycan array binding signal (z-score),[15],1.87
same,glycan array binding signal (z-score),GalNAc(b1-3)Gal,-0.306
same,glycan array binding signal (z-score),[16],0.403
same,glycan array binding signal (z-score),Glc(b1-4)Glc,0.371
same,glycan array binding signal (z-score),[17],-0.213
same,glycan array binding signal (z-score),[18],-0.188
same,glycan array binding signal (z-score),GlcNAc(b1-3)Gal(b1-4)Glc,-0.384
same,glycan array binding signal (z-score),[19],1.56
same,glycan array binding signal (z-score),[20],1.62
same,glycan array binding signal (z-score),[21],2.65
same,glycan array binding signal (z-score),Man(a1-2)Man(a1-3)Man,-1
same,glycan array binding signal (z-score),[22],0.478
same,glycan array binding signal (z-score),[23],-0.439
same,glycan array binding signal (z-score),[24],1.67
same,glycan array binding signal (z-score),[25],-0.211
same,glycan array binding signal (z-score),[26],1.33
same,glycan array binding signal (z-score),[27],-0.379
same,glycan array binding signal (z-score),[28],-0.096
same,glycan array binding signal (z-score),[29],-0.145
same,glycan array binding signal (z-score),[30],0.342
same,glycan array binding signal (z-score),[31],0.337
same,glycan array binding signal (z-score),[32],18.8
same,glycan array binding signal (z-score),Neu5Gc(a2-3)Gal(b1-4)Glc,-0.166
same,glycan array binding signal (z-score),Neu5Gc(a2-6)GalNAc,-0.168
same,glycan array binding signal (z-score),[33],-0.969
